Measured values published in PubChem BioAssay AID504467 (National Center for Advancing Translational Sciences (NCATS), 2011).
About 7,700 (2.3%) of roughly 330,000 compounds were called active. Another 26% or so got no clear call; they are omitted. The full list was thinned out, with actives kept by preference. A number with no mark means an inactive call. Calls come from the whole dose curve; as a rule, active = well fitted inhibition curve with a large enough effect; inconclusive = small, poorly fitted or top-dose-only effect, or effect the other way; inactive = flat fitted curve, though single readings scatter.

Test: qHTS screen for small molecules that inhibit ELG1-dependent DNA repair in human embryonic kidney (HEK293T) cells expressing luciferase-tagged ELG1; note: nearly all actives have a fitted effect of over 55% in size
Details: HEK293T ELG1-luciferase reporter, luminescence, 16 h, DNA damage induced by 5-fluorouridine; series mostly up to 46.1 µM; activity change, negative = inhibition: at the top concentration
Procedure, shortened: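 In this reporter screen, reduction of luminescence relative to DMSO vehicle indicated activity. Compounds and 5-fluorouridine were added together to 2,000 cells per well, incubated for 16 hr at 37 °C, then developed with ONE-Glo.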
% is set by controls: 0 for no effect and ±100 for the full control effect; potency is the fitted concentration of half-maximal effect.

| Structure (SMILES) | activity change, negative = inhibition | Potency |
| --- | --- | --- |
| O=c1[nH]cccc1-c1nc2ccccc2n1Cc1ccc(Cl)cc1 | 1.7% |  |
| O=C(COc1ccc(Br)cc1F)NCC1(N2CCCCC2)CCCCC1 | 7.66% |  |
| C=CC[C@@H](CC(=O)NCCO)C(=O)N[C@H](C)COC(=O)[C@@H](CC=C)CC(=O)OC(C)(C)C | 9.21% |  |
| CCn1cc(C(=O)N/N=C(/C)c2ccc(F)cc2)c(=O)c2cc(F)c(N3CCCC3)cc21 | -10.6% |  |
| COc1ccccc1-c1nn(Cc2ccccc2)cc1C(=O)N1CCN(c2ncccn2)CC1 | -22.5% |  |
| O=C(C(NS(=O)(=O)c1cccc2nsnc12)c1ccccc1)N1CCN(c2ccccn2)CC1 (stereo not drawn) | -14.9% |  |
| C=CCSc1nsc(NC(=O)Nc2cccc(C(C)=O)c2)n1 |  | 7.3 µM (active) |
| CC(C)(C)c1ccc(C(=O)N2CCN(CCNC(=O)C(=O)Nc3ccc(F)cc3)CC2)cc1 | -5.49% |  |
| COc1ccc(CCn2c(-c3ccco3)nc3nc4ccccc4nc32)cc1OC |  | 4.61 µM (active) |
| Cc1ccc(NC(=O)COC(=O)C2CC2)cc1S(=O)(=O)N1CCOCC1 | 10.1% |  |
| COc1ccc(S(=O)(=O)N2CCCCCC2)cc1NC(=O)Cc1ccc(OC)c(OC)c1 |  | 18.3 µM (active) |
| Cc1noc(COc2ccccc2OCC(O)CNC(C)(C)C)n1 (stereo not drawn) | 7.78% |  |
| CCC/C(C)=N\Nc1nc2c(c(=O)n(C)c(=O)n2C)n1C | -2.43% |  |
| CCCCn1c(N)c(N(CC)C(=O)c2ccc(N(C)S(=O)(=O)c3ccc(C)cc3)cc2)c(=O)[nH]c1=O | 2.79% |  |
| COc1cc(CN2CCCC(C(=O)c3ccc(SC)cc3)C2)cc(Cl)c1O (stereo not drawn) | -21% |  |
| COc1ccc(CC(=O)Nc2nc(-c3ccc(F)c(F)c3)cs2)cc1OC | -17.4% |  |
| O=C1[C@H]2[C@@H](c3ccc(Cl)cc3)N3C(=O)N(c4cccc(F)c4)C(=O)[C@@]3(Cc3ccccc3)[C@H]2C(=O)N1C1CCCCC1 | 28.4% |  |
| CS(=O)(=O)c1ccc2nc(NC(=O)CN3CCCCCC3)sc2c1 | 10.2% |  |
| Cc1ccc2c(c1)C1CN(C)CCC1N2S(=O)(=O)c1cccc(F)c1 (stereo not drawn) | 10.5% |  |
| O=C(NC1CCCCCC1)C1CCN(C(=O)c2ccc(Cl)cc2)CC1 | 0.0569% |  |
| Cc1nn(-c2ccccc2)c(C)c1NC(=O)COc1ccc(Cl)cc1Cl |  | 20.6 µM (active) |
| O=C(NCc1ccccc1CN1CCCC1)C1CCN(S(=O)(=O)c2ccc(Cl)cc2)CC1 | 10% |  |
| COCCn1cnc2c1c(=O)n(Cc1ccc(Br)cc1)c(=O)n2Cc1ccccc1 | -9.32% |  |
| COc1ccc(-n2c(C)cc(C(=O)CSc3nnc(-c4cccs4)o3)c2C)cc1 |  | 6.51 µM (active) |
| CCOc1ccc(NS(=O)(=O)c2ccc(C(=O)NCC(c3ccccc3OC)N3CCCC3)cc2)cc1 (stereo not drawn) | -1.12% |  |
| COc1ccc(-c2noc(CCCC(=O)NC3CCCC3)n2)cc1OC | -29% |  |
| COc1cc(C(=O)OC(C)C(=O)NCC2CCCCC2)cc(NC(=O)c2ccco2)c1OC (stereo not drawn) |  | 11.6 µM (active) |
| O=C(Nc1ccc(S(=O)(=O)Nc2ncccn2)cc1)C12CC3CC(CC(C3)C1)C2 | 12.4% |  |
